This note sets out measurements from PubChem BioAssay.

The nature of experiment [1]: small molecules captured by biotinylated probe aFSTL3 – biochemical, small-molecule microarray, fluorescence 635/667, stem cell growth factor project, primary screen (AID 1064).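 Also: measures binding of the biotinylated anti-FSTL3 antibody to printed compounds.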 The conditions noted are these: higher = more signal.
A short description of experiment [2]: binders from COS7 lysate, DM2A8 probe, primary screen, torsin A project, cell lysate, small-molecule microarray, fluorescence 635/667 (AID 1065). The conditions noted are these: higher = more signal, COS7 lysate expressing mutant human TOR1A.
Experiment [3] can be described thus: small molecules captured by biotinylated probe aFGF2 – biochemical, small-molecule microarray, fluorescence 635/667, stem cell growth factor project, primary screen (AID 1067).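 Also: measures binding of biotinylated aFGF2 protein to printed compounds on slides; z-score merges feature fluorescence and signal-to-noise across triplicate slides.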 The conditions noted are these: higher = more signal.
Experiment [4] is described as follows: small molecules captured by biotinylated probe aFGF10 – biochemical, small-molecule microarray, fluorescence 635/667, stem cell growth factor project, primary screen (AID 1071).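 Also: score merges 667 nm spot intensity and signal to noise from triplicate slides.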 The conditions noted are these: higher = more signal.
In experiment [5] the target is Neurogenic locus notch homolog protein 2 (Homo sapiens) (UniProt Q04721). As to the kind of experiment: small molecules binding Notch2 protein – biochemical, small-molecule microarray, 635 nm fluorescence, stem cell growth factors, primary screen (AID 1073). The conditions noted are these: higher = more signal.
Neurogenic locus notch homolog protein 2 (Homo sapiens), sequence (Q04721 whole entry, looked up, canonical isoform): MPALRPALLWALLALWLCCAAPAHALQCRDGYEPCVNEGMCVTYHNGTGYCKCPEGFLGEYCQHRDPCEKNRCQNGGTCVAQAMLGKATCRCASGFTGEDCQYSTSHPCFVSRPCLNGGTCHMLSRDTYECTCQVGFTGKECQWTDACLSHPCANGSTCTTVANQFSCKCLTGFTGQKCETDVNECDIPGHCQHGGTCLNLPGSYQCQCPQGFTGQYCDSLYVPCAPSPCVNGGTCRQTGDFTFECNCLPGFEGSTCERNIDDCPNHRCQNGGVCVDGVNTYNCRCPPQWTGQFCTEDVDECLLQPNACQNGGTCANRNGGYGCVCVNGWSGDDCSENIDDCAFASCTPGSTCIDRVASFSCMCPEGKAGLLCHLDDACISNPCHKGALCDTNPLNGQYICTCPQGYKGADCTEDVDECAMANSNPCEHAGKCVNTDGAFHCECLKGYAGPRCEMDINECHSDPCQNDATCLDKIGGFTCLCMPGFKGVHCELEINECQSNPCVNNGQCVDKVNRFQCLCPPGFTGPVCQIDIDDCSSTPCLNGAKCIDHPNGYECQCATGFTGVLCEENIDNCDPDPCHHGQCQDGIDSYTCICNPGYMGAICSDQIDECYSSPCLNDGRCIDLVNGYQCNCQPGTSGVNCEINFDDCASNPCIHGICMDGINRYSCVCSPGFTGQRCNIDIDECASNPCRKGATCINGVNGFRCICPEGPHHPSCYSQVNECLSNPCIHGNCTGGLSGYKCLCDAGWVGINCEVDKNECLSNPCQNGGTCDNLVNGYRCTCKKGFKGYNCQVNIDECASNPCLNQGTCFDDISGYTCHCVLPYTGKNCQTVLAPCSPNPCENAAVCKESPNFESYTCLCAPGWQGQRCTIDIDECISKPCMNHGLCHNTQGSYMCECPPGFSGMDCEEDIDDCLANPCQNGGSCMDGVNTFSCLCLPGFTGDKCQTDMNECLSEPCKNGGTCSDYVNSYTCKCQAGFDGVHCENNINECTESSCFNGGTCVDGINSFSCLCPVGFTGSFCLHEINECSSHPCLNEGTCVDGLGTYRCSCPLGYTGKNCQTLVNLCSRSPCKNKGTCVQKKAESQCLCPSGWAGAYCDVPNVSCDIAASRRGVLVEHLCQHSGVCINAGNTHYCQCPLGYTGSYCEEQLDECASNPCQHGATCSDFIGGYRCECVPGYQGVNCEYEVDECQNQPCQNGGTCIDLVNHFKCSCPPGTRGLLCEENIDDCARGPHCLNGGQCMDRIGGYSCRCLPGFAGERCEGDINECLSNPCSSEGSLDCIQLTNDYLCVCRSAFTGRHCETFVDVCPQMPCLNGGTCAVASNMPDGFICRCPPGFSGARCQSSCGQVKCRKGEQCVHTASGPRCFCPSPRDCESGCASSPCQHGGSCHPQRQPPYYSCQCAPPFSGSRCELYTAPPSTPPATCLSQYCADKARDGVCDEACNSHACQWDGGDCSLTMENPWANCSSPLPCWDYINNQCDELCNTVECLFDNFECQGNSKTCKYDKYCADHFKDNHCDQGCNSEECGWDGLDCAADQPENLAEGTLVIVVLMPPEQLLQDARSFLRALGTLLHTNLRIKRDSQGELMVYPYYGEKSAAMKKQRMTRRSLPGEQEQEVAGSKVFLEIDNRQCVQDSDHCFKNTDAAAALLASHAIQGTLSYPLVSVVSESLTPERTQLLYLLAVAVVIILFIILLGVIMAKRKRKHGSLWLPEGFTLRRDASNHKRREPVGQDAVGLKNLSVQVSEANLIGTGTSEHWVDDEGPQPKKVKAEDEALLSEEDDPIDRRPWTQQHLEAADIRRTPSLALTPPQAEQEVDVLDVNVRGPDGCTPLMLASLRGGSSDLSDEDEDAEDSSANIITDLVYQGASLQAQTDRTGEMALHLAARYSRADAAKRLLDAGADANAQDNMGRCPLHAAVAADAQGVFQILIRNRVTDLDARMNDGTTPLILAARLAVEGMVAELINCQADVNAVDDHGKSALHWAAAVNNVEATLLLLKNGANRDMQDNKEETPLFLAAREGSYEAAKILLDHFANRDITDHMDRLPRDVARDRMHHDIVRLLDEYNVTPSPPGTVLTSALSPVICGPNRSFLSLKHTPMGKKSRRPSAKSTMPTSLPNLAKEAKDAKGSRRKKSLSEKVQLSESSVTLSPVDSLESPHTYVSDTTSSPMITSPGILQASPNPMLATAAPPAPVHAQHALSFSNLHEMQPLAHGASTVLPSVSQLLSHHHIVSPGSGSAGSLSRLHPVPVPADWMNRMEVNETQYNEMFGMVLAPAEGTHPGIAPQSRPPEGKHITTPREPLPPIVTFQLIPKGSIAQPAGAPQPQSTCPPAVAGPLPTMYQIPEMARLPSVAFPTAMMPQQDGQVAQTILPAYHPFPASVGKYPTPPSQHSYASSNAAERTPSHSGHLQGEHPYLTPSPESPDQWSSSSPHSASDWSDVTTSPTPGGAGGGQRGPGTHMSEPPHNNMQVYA
The target of experiment [6] is Pro-neuregulin-1, membrane-bound isoform (Homo sapiens) (UniProt Q02297). Description: small molecules binding neuregulin-1 protein – biochemical, small-molecule microarray, fluorescence 635/667, psychiatric disease protein project, primary screen (AID 1075).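 Also: score combines 667 nm spot fluorescence with signal to noise.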 The conditions noted are these: NRG1 binding, 635 nm fluorescence, higher = more signal.
Experiment [7] concerns Neuregulin-1 EGF-like domain. As to the kind of experiment: small molecules binding NRG1 EGF domain – biochemical, small-molecule microarray, 635 nm fluorescence, primary screen (AID 1081).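 Also: binding of the protein to compounds printed on small-molecule microarray slides.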 The conditions noted are these: higher = more signal.
Experiment [8] in a line: FRG1 expression reporter modulators in myotubes – cell-based, C2C12 myotubes, firefly/Renilla luciferase, luminescence, FRG1 inhibition for FSHD, primary screen (AID 1084). The conditions noted are these: FRG1 promoter luciferase, higher = more signal, called active from +8 up or from −8 down.
A short description of experiment [9]: small molecules captured by biotinylated probe aFST – biochemical, small-molecule microarray, fluorescence 635/667, stem cell growth factor project, primary screen (AID 1086).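 Also: score merges 667 nm fluorescence with signal-to-noise of each printed compound spot.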 The conditions noted are these: higher = more signal.
The nature of experiment [10]: binders of probe aHhip on microarray, primary screen, stem cell growth factor project, biochemical, small-molecule microarray, fluorescence 635/667 (AID 1087).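 Also: score merges spot fluorescence at 667nm with spot signal to noise ratio.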 The conditions noted are these: higher = more signal.
Experiment [11] concerns PRMT1 (protein arginine N-methyltransferase 1). Description: small molecules binding arginine methyltransferase PRMT1 – biochemical, small-molecule microarray, 635 nm fluorescence, primary screen (AID 1088).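 Also: binding of Prmt1 protein to compounds spotted on small-molecule microarray slides.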 The conditions noted are these: higher = more signal.
Experiment [12] is described as follows: growth effects on S. cerevisiae YJM789 – YJM789 clinical isolate, OD600, 24 h, basal, primary screen (AID 1089).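 Also: growth of clinical yeast isolate S. cerevisiae YJM 789 seeded 1000 cells per well; test concentration not given here.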 The conditions noted are these: higher = more signal, called active from +8 up or from −8 down.
Experiment [13] can be described thus: S. pombe growth modifiers, basal conditions – strain 972, OD600, 24 h, no modulator, primary screen (AID 1090).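 Also: basal condition with compound alone and no growth modifier present; test concentration not given here.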 The conditions noted are these: S. pombe 972 growth, higher = more signal, called active from +8 up or from −8 down.
Experiment [14] in a line: budding yeast growth modifiers under rapamycin – strain BY4716, OD600, 96 h, primary screen (AID 1091). Also: test concentration not given here. The conditions noted are these: S. cerevisiae BY4716 + rapamycin, higher = more signal, called active from +8 up or from −8 down.
For experiment [15], the target named is Torsin-1A-interacting protein 2 (Homo sapiens) (UniProt Q8NFQ8). Description: small molecules binding lysate-expressed LULL1 – cell lysate, human LULL1 lysate, 635/667 nm fluorescence, primary screen (AID 1092).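 Also: probe is lysate of COS7 cells overexpressing human LULL1; score merges per-feature 667 nm fluorescence with signal-to-noise.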 The conditions noted are these: small-molecule microarray, hLULL1 lysate binding, 635 nm fluorescence; higher = more signal.
Experiment [16] can be described thus: optical density change of DRC41 E. coli – strain DRC41, OD650, 24 h, E. coli filamentation project, primary screen (AID 1093).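 Also: MC1000 strain lacking acrAB efflux and sulA so SOS filamentation is blocked; test concentration not given here.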 The conditions noted are these: E. coli DRC41 growth, higher = more signal, called active from +8 up or from −8 down.
Experiment [17] is described as follows: probe aLefty2 binding to arrayed compounds – biochemical, biotinylated probe, 635/667 nm fluorescence, primary screen (AID 1094).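 Also: score merges spot fluorescence near 667 nm with spot signal-to-noise ratio.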 The conditions noted are these: small-molecule microarray, higher = more signal.
For experiment [18], the system named is Noggin (protein binding on small-molecule microarray). Description: small molecules binding Noggin protein – biochemical, 635/667 nm fluorescence, primary screen (AID 1095).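 Also: score merges 667 nm feature fluorescence with signal to noise over triplicate slides.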 The conditions noted are these: 635 nm fluorescence, higher = more signal.
Experiment [19] addresses Neurogenic locus notch homolog protein 3 (Homo sapiens) (UniProt Q9UM47). Description: small molecules binding NOTCH3 protein – biochemical, 635/667 nm fluorescence, primary screen (AID 1096). The conditions noted are these: small-molecule microarray, 635 nm fluorescence, higher = more signal.
The nature of experiment [20]: probe aEGFR binding to arrayed compounds – biochemical, biotinylated probe, 635/667 nm fluorescence, primary screen (AID 1097).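 Also: probe is a biotinylated anti-EGFR antibody binding compounds printed on slides; score combines fluorescence near 667 nm and signal to noise of each spot.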 The conditions noted are these: small-molecule microarray, higher = more signal.

Calls of active or inactive are those of the source.

Neurogenic locus notch homolog protein 3 (Homo sapiens), sequence (Q9UM47 whole entry, looked up): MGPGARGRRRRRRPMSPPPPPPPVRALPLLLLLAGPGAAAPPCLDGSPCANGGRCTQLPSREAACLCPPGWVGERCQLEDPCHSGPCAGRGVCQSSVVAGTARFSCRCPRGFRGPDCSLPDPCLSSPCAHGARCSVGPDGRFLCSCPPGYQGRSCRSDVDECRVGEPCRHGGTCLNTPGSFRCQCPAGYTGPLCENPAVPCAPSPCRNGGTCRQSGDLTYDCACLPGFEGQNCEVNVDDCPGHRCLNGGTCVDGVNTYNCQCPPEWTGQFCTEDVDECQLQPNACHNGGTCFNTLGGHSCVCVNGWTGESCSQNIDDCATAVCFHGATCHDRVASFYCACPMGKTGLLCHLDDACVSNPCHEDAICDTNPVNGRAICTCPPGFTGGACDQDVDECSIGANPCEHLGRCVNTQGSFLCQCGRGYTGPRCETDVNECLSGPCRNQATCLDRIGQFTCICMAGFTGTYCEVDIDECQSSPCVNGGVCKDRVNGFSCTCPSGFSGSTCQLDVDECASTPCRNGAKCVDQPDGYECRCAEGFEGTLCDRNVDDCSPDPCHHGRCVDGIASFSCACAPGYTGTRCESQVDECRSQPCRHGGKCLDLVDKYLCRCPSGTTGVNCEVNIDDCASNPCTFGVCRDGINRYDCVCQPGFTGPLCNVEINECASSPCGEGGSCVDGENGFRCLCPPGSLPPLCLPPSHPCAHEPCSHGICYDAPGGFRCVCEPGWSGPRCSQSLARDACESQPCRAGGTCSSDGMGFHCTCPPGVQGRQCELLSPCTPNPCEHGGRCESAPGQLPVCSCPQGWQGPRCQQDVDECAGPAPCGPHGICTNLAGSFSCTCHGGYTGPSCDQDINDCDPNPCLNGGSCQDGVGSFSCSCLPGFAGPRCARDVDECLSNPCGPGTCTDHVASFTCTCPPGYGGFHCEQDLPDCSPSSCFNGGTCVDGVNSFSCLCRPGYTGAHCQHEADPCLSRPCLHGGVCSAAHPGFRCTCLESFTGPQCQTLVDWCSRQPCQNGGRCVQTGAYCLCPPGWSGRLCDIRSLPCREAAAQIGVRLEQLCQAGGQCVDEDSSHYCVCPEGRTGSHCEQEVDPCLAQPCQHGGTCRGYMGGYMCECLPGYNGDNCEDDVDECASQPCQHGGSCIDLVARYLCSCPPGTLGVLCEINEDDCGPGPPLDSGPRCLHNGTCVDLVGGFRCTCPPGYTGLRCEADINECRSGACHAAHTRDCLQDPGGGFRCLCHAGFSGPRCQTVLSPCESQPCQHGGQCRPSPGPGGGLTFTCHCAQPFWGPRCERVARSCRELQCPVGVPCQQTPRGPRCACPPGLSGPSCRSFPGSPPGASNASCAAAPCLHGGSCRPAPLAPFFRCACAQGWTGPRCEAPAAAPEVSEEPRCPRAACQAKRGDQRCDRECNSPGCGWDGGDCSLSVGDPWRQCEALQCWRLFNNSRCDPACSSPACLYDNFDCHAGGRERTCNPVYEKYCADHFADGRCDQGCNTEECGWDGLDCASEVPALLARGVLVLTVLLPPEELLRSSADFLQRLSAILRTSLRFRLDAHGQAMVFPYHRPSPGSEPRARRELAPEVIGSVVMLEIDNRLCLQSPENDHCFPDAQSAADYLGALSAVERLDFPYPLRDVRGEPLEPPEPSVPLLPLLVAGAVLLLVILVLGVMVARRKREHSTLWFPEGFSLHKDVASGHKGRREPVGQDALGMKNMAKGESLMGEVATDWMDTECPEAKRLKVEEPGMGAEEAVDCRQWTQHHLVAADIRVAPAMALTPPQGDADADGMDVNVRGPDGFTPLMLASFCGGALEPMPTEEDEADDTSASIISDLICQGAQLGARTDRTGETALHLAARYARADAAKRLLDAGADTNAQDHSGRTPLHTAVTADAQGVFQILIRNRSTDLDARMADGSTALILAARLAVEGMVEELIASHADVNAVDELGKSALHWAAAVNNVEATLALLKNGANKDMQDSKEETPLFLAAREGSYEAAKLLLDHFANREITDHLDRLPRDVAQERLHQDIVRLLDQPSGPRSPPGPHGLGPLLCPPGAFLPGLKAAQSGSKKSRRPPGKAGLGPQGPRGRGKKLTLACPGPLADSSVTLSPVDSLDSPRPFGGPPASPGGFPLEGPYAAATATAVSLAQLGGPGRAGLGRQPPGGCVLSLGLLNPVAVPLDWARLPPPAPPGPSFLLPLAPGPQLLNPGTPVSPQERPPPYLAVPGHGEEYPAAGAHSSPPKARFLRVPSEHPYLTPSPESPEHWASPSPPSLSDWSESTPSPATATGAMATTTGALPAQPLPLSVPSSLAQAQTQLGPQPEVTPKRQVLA

Turning to `COC(=O)c1c(CC[C@@H](CO)NC(=O)N[C@H](Cn2cc(Cc3ccccc3)nn2)C(C)C)oc(C(C)=O)c1C(=O)OC`, the composite z-score in experiment [1] is -0.234; in [2] it was 0.128; in experiment [3], -0.119; in experiment [4], 1.09; in experiment [5], 0.0441; in experiment [6] it was 0.0567. For the same compound, the composite z-score is 1.06 in experiment [7]; 0.059 in experiment [9]; -0.236 in experiment [10]; 1.08 in [11]; 1.08 in experiment [15]; -0.166 in experiment [17]. Also, the composite z-score in experiment [18] was 0.493; in experiment [19] it was 0.39; in experiment [20] it was -0.145. Besides, the z-score in experiment [8] was 0.82 (inactive); in experiment [12], -0.178 (inactive); in [13], -0.787 (inactive); in experiment [14] it was 0.158 (inactive); in experiment [16] it was 0.918 (inactive).
As for `COc1ccc(C(=O)Nc2cccc(CN3C(=O)[C@]4(O[C@H](CCO)[C@@H]([Si](C)(C)c5ccc(OC)cc5)[C@@H]4C)c4ccccc43)c2)cc1`, the composite z-score is -0.442 in [1]; 0.193 in [2]; -0.102 in experiment [3]; 0.285 in experiment [4]; 0.484 in [5]; 0.621 in experiment [6]. Further, the composite z-score in experiment [7] is 1.09; in [9], 0.439; in experiment [10], -0.179; in experiment [11], 1.56; in experiment [15], 1.83; in experiment [17], -0.164. In addition, the composite z-score in [18] is 0.822; in experiment [19], 1; in experiment [20], -0.0675. Besides, the z-score in [8] was -3.19 (inactive); in experiment [12] it was 0.412 (inactive); in experiment [13], -14.9 (active); in experiment [14], 0.251 (inactive); in experiment [16], 1.03 (inactive).
As for `COCCCN1C(=O)[C@@]2(Cc3ccccc31)c1ccccc1C(=O)N(Cc1ccccc1C(F)(F)F)[C@H]2c1ccc(CO)cc1`, the composite z-score is -0.774 in experiment [1]; 0.356 in experiment [2]; -0.123 in experiment [3]; -0.179 in experiment [4]; -0.16 in experiment [5]; -0.0485 in [6]. Further, the composite z-score is 0.848 in [7]; 0.222 in [9]; -0.526 in [10]; 0.979 in [11]; 2.51 in experiment [15]; -0.143 in experiment [17]. For the same compound, the composite z-score in experiment [18] was 0.992; in experiment [19], 0.627; in experiment [20] it was -0.121. Further, the z-score in experiment [8] is -0.0864 (inactive); in experiment [12], 1.19 (inactive); in [13], 0.339 (inactive); in [14], -1.41 (inactive); in [16], -0.253 (inactive).
Consider `COc1ccc(C#Cc2ccc3c(c2)[C@]2(C(=O)N3)[C@H](c3ccccc3OCCO)N3[C@H](c4ccccc4)[C@H](c4ccccc4)OC(=O)[C@H]3[C@@H]2C(=O)O)cc1`, for which the composite z-score is -0.377 in experiment [1]; 0.424 in experiment [2]; 0.0406 in [3]; 1.16 in experiment [4]; 1.34 in [5]; 1.74 in experiment [6]. Moreover, the composite z-score in experiment [7] was 1.28; in [9], 0.336; in [10] it was 0.132; in [11], 1.54; in experiment [15] it was 3.09; in [17] it was 0.111. Besides, the composite z-score in experiment [18] amounted to 1.11; in [19], 1.03; in [20], 0.122. In addition, the z-score in experiment [8] was -0.0646 (inactive); in experiment [12] it was 3.22 (inactive); in experiment [13], 1.13 (inactive); in experiment [14], 0.629 (inactive); in experiment [16], 0.0706 (inactive).
As for `CC(=O)NCCCC[C@@H]1NC(=O)[C@@H]2C[C@H](C(=O)NCCCCN(C)C)[C@H](c3cccc(OCCO)c3)N2C1=O`, the composite z-score is 0.123 in [1]; 0.537 in [2]; -0.108 in experiment [3]; -0.107 in [4]; -0.569 in [5]; -0.283 in [6]. Moreover, the composite z-score in experiment [7] was 1.12; in [9] it was 0.571; in experiment [10] it was -0.236; in experiment [11], 0.558; in [15], 1.51; in experiment [17] it was -0.0124. The composite z-score in experiment [18] is -0.104; in [19], 0.465; in experiment [20] it was -0.127. Also, the z-score in experiment [8] is 3.26 (inactive); in [12] it was -0.546 (inactive); in experiment [13] it was 0.595 (inactive); in [14], -0.789 (inactive); in experiment [16], 0.187 (inactive).
